Screening results (PubChem BioAssay)
Only some compounds are listed: those with a hit (about 4.7% of all), similar ones and a draw of the others.
D3 antag = blocks the human D3 dopamine receptor | P35462 | D3R cells, DiscoveRx beta-arrestin luminescence, antagonist mode; hits give low values | max response, negative = inhibition, % | 2.5% of 360,000 active | AID 652054; in the data active = max response below about -50%; inconclusive = no clear call, values can overlap the other calls; also: % is scaled to controls: 0 for no effect and ±100 for the full control effect
Target sequence (P35462 whole entry, looked up): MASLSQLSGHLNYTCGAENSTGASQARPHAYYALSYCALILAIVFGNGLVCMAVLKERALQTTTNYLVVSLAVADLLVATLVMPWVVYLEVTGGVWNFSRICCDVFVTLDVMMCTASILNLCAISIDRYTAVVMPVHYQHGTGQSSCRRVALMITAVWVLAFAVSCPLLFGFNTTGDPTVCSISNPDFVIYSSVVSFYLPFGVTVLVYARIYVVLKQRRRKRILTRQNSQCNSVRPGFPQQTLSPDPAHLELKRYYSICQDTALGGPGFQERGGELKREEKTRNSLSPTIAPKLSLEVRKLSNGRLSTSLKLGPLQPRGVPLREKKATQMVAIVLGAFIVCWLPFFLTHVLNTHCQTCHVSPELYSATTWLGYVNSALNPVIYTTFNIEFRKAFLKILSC
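Cells plated overnight at 1500 cells/well, then exposed to library compounds with dopamine controls for 90 minutes at 37 degrees C. DiscoveRx reagent added for 30–60 minutes at room temperature; luminescence read, quantitative HTS format.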
HepG2 tox = kills HepG2 cells in TGF-b inhibitor counter-screen | 0.76% of 410,000 active | HepG2 CAGA-GFP viability, ATP luminescence, 18 h | Potency, µM (highest dose often 46.1 µM), inactives show at the top dose activity change, negative = cytotoxicity, hits mostly cytotoxic; also: potency is read from the fitted curve at half-maximal effect
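HepG2 CAGA-GFP cells (1000/well, DMEM with 1% FBS) received compound, then TGF-beta at 500 pg/mL final, and were incubated 18 hours at 37 degrees C. Viability was read by CellTiter-Glo luminescence. Media-only wells were set as complete cell-killing and DMSO as no toxicity.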
ATXN viability = reduces viability in counter-screen for ATXN expression inhibitors; S2 cells (HEK-293 line with an ATXN2-luciferase reporter) viability, CellTiter-Fluor protease fluorescence, 24 h; Potency, µM (top dose mostly 56.7 µM), most hits filed as cytotoxic; 0.49% of 400,000 active; AID 651635; also: potency is read from the fitted curve at half-maximal effect; nearly all actives have a fitted effect of over 40% in size
ATXN2 expr inh = reduces ATXN2 reporter expression in HEK-293 cells; HEK-293 ATXN2-luciferase reporter, luminescence, 24 h; Potency, µM (doses to about 57 µM), for inactives: top-dose activity change, negative = inhibition, hits mostly inhibitors; 0.72% of 360,000 active; AID 1745845; also: potency is read from the fitted curve at half-maximal effect; % is scaled to controls: 0 for no effect and ±100 for the full control effect; nearly all actives have a fitted effect of over 55% in size
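ATXN2-luciferase reporter cells (luciferase flanked by upstream and downstream ATXN2 gene portions) were treated 24 h at 37 °C with compounds at up to 57 uM. SteadyGlo luminescence gave expression; GF-AFC fluorescence gave viability.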
TGFb SMAD3 inh = blocks TGF-b signaling; HepG2 CAGA-GFP TGF-b/SMAD3 reporter, GFP fluorescence, 18 h; TGF-beta stimulated, 500 pg/mL final; Potency, µM (top dose mostly 46.1 µM), inactives show at the top dose activity, negative = inhibition, hits mostly inhibitors; 1.2% of 410,000 active; AID 588855; also: potency is read from the fitted curve at half-maximal effect; % is scaled to controls: 0 for no effect and ±100 for the full control effect; nearly all actives have a fitted effect of over 65% in size
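HEPG2 CAGA-GFP reporter cells (1000/well, DMEM with 1% FBS) received compounds, then recombinant TGF-beta at 500 pg/mL final for 18 hours at 37 degrees C. Per-cell GFP summed per well was normalised to unstimulated and stimulated DMSO controls before curve fitting.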
D3 ag = D3 dopamine receptor (human) agonism | P35462 | D3R DiscoveRx beta-arrestin cells, luminescence, 90 min | max activation, % | 0.58% of 410,000 active | AID 652048; in the data active = max activation above about 30%; also: 0% is about no effect
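Agonist mode: compounds and dopamine controls were applied to plated cells for 90 min at 37 degrees C after an overnight attachment at 1500 cells/well. Luminescent read-out followed 30 - 60 minutes at room temperature with DiscoveRx detection reagent.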
* marks the source's active call; other numbers are inactive results; i = inactive; ? = inconclusive; . = no result shown; [ ] = dose if it differs, or a comment. Unless noted, calls follow the shape of the dose curve; as a rule, active = well fitted curve in the direction sought with a large enough effect; inconclusive = small, poorly fitted or top-dose-only effect, or another doubt; inactive = no such curve, though single readings can be large; an effect the other way counts as inactive or inconclusive.

SMILES	D3 antag	HepG2 tox	ATXN viability	ATXN2 expr inh	TGFb SMAD3 inh	D3 ag
O=C1c2ccc3c4c(ccc(c24)C(=O)N1CCCCO)C(=O)N(CCCCO)C3=O	0	3.2µM*	?	?	2.5µM*	4
CCCN(CCC)c1ccc(/C=C/c2sc3ccccc3[n+]2CCCCI)cc1	.	14µM*	.	.	6.3µM*	.
O=C(N/N=C(\c1ccccc1)c1cccnc1)c1ccc(O)cc1	-3	-1%	i	4%	-13%	4
COc1cc(NC(=O)c2cccc3c(-c4cnn(C)c4)coc23)cc(OC)c1OC	120	36%	?	18µM*	49%	22
CCOC(=O)c1c(C)[nH]c(C)c1S(=O)(=O)NCC1CCN(Cc2ccc(C)cc2)CC1	-54*	-16%	i	-1%	-4%	-15
N#CCCN(Cc1ccccc1)C(C(=O)NC1CCCCC1)C1CC1 (configuration not stated)	14	-3%	i	4%	-19%	-5
Cc1ccccc1CCNC(=O)c1ccc2c(c1)c(C)c(C)n2Cc1ccccc1	.	-36%	.	.	0%	-17
C=CCn1c(SCc2c(C)noc2C)nc2sc(C)c(C)c2c1=O	-16	-22%	i	8%	1%	35*
O=C1c2ccccc2C(=O)C1c1ccncc1	-11	-9%	i	-27%	30%	-5
Cc1ccc(-c2nn(-c3ccccc3)cc2/C=N/O)cc1	-53*	-53%	i	-31%	?	-6
CCOC(=O)N1CCC2(CC1)OC(=O)C(C)=C2C(=O)NCc1ccc(C)cc1	.	0%	.	.	-18%	6
Cc1c(Cl)cccc1NC(=O)CCn1cnnn1	.	-7%	i	5%	-12%	6
Cc1ccc(Cn2ccn(Cc3ccccc3C)c(=O)c2=O)cc1	.	-6%	i	-6%	-3%	-15
COc1ccc(S(=O)(=O)NCc2cccnc2)cc1Br	47	7.1µM*	?	.	-20%	18
COc1ccccc1N1CCN(c2nc(CNC(=O)C3CCOC(C)(C)C3)nc3ccccc23)CC1 (configuration not stated)	.	.	i	.	.	.
CCCCOc1cc(NCc2ccccc2)c2ncn(C(C)C)c2c1	15	-54%	?	-39%	18µM*	1
CCCc1nnc(NC(=O)Cn2c(=O)oc3cc(Br)ccc32)s1	-29	-9%	i	-4%	0%	1
Cc1cccc(N2CCN(C(=O)/C=C/c3cccs3)CC2)c1C	3	0%	i	13%	13%	43*
CCOC(=O)c1sc2nc(C)nc(NCc3ccccc3OC)c2c1C	69	1%	i	?	0%	33*
COc1cc(CN2CCOc3ccc(CN4CCC(O)(c5cccnc5)CC4)cc3C2)cc(OC)c1	.	.	i	.	.	.
O=C1CC(c2ccccc2)=NN1c1nc(-c2ccccc2)cs1	14	-33%	i	2%	-10%	47*
COc1ccc(NC(=O)CCCC(=O)O)cc1Cl	-50*	9%	i	-20%	-3%	7
COc1ccc(OC)c2c(C)ccnc12	.	13µM*	.	.	7.9µM*	.
Cc1nn(-c2ccc(N3CCCC3)nn2)c(C)c1CCC(=O)N1CCN(c2ccccc2F)CC1	.	-23%	.	.	?	1
O=C(O)c1ccccc1C(=O)Nc1ccc(Oc2cccc3ccccc23)cc1	-1	-31%	i	1.6µM*	-2%	-6
SMILES	D3 antag	HepG2 tox	ATXN viability	ATXN2 expr inh	TGFb SMAD3 inh	D3 ag
Cc1[nH]c2ccccc2c1/C=C/c1nccc2ccccc12	.	-52%	.	.	-17%	.
Cc1cccc(OCCc2nnc(N)s2)c1C	-20	-11%	i	-8%	20µM*	1
COc1cccc(C(=O)Nc2cccc(-c3cn4ccsc4n3)c2)c1OC	.	-18%	.	.	9%	0
S=C(NCCC(c1ccccc1)c1ccccc1)Nc1ccc(Cl)cc1	18	-50%	?	?	20µM*	11
Cc1cc(Br)cn2c(Cc3ccsc3)c(-c3ccco3)nc12	-56*	16µM*	?	?	6.3µM*	-15
CC[C@@]12C(=O)N(c3ccc(OC)cc3)C(=O)N1[C@H](c1ccc(Cl)cc1)[C@@H]1C(=O)N(C3CCCCC3)C(=O)[C@@H]12	-57*	3%	i	-5%	?	-41
CC1(C)CC(C)(c2ccc(O)cc2O)N(c2cccc(Cl)c2)C(=S)N1 (configuration not stated)	-4	-6%	i	5%	14%	-16
O=C(/C=C/c1ccc(OC2CSC2)cc1)c1ccccc1	-14	6.3µM*	?	?	?	-7
COc1ccccc1-c1cc(C(=O)N/N=C/c2ccc(C)s2)c2ccccc2n1	-22	-27%	i	133%	-2%	2
COc1ccc([C@H]2/C=C\CN(S(=O)(=O)/C=C/c3ccccc3)[C@@H](C)C(=O)N2Cc2ccc(F)cc2)cc1	7	-16%	i	-4%	?	40*
CCOC(=O)N1CCC(Nc2c(Nc3cccc(CC)c3)c(=O)c2=O)CC1	-62*	-37%	i	-23%	?	-33
CC1(C)CC(NC(=O)COc2ccc(Cl)cc2Cl)CC(C)(C)N1	15	-2%	i	-9%	10%	4
O=C(NCCN1CCc2ccccc2C1)C1CCN(S(=O)(=O)N2CCC3(CC2)OCCO3)CC1	-60*	-5%	i	5%	?	-31
Cc1ccc(CNC(=O)c2cn(C3CCCCC3)c(=O)c3c2c2ccccc2n3C)o1	-75*	-9%	i	4%	-9%	-2
CN(C)c1ccc(C2C=C(c3ccccc3)Nc3nnnn32)cc1 (configuration not stated)	.	-7%	i	56%	95%	-1
Cc1nc(SCC(=O)N2c3ccccc3Sc3ccccc32)n[nH]1	-57*	-1%	i	-11%	1%	-7
COc1cnc(-c2ccccn2)nc1Sc1ccc(C)cc1	-3	-31%	?	?	-17%	-8
O=C(NCc1ccco1)c1ccc2c(c1)N(Cc1cccc(Cl)c1)C(=O)c1ccccc1S2=O (configuration not stated)	.	-10%	.	.	-4%	59*
CCN(C(=O)CSc1nc2ccccc2n1Cc1ccccc1C#N)c1ccccc1	.	-1%	i	3%	1%	-19
